Many of the other results were omitted from the sample, so hits are more common in it than they were.
Pf apPOL inh – Pf-apPOL inhibitors, biochemical, fluorescence; hit rate 0.25% among 210,000; Recombinant Pf-apPOL, molecular beacon fluorescence, 1.5 h; inhibition, % at 10 µM; AID 1794808, 2022; Plasmodium falciparum apicoplast DNA polymerase (apPOL)
mHTT-CaM PPI inh – mutant huntingtin-calmodulin interaction inhibitors – biochemical, AlphaScreen, primary screen | inhibition, % at 15 µM | P42858 | AID 1671202, 2021 | hit rate 3.6% among 190,000 | AlphaScreen His-mHTT/GST-CaM binding, luminescence
Of the large screens only hits and unclear results are named; the others gave an inactive call. Cut-off read from the data, not from the text of the source: active = inhibition above about 50%; inactive = the rest.

Cc1ccc(OCC(=O)Nc2nccs2)c(Br)c1	none
Nc1ccnc(=O)[nH]1	Pf apPOL inh 105 (no result: mHTT-CaM PPI inh)
NS(=O)(=O)c1ccc(NC(NC(=O)c2cccc([N+](=O)[O-])c2)C(Cl)(Cl)Cl)cc1 (centres undefined)	none
CN1CCN(C(=O)CN2C(=O)/C(=C/c3ccc(C(F)(F)F)cc3)Sc3ccccc32)CC1	mHTT-CaM PPI inh 51
COc1ccc(CC(=O)NCC2COC3(CCCC3)O2)cc1 (centres undefined)	none
O=C1OCCN1C(=O)[C@H]1[C@H](c2ccc([N+](=O)[O-])cc2)C(c2ccc(F)cc2)=NN1c1ccc(Br)cc1	mHTT-CaM PPI inh 65
COc1c(-c2cc(C(F)(F)C(F)F)[nH]n2)c(O)c(OC)c2occc12	none
CN(C)Cc1c(O)ccc2c(=O)c(Oc3ccc4ccccc4c3)c(C(F)(F)F)oc12	mHTT-CaM PPI inh 76
COc1cc([N+](=O)[O-])cc2c1NC(c1ccccc1Cl)C1CC=CC21 (centres undefined)	none
CCCC1c2ccc(C)n2CCN1C(=O)Nc1cccc(Cl)c1 (centres undefined)	none
O=C1C2CCCCC2C(=O)N1CN1CCOCC1 (centres undefined)	none
CC(C)n1nc(CNC(=O)c2ccc(Br)o2)c2ccccc21	none
Cc1c(C#N)sc2nc(-c3ccccc3)nc(N=CN(C)C)c12	none
COc1ccc(-c2csc(Nc3ccc(S(N)(=O)=O)cc3)n2)cc1	mHTT-CaM PPI inh 52.1
O=[N+]([O-])c1cc(C=Nc2cc(Cl)ccc2O)ccc1Cl	mHTT-CaM PPI inh 64.0
CC(=O)NC(=Nc1nc(C)c2ccccc2n1)NC(C)=O	none
OC[C@@H]1[C@@H](c2ccc(F)cc2)C(c2cccc(Cl)c2)=NN1c1ccccc1	mHTT-CaM PPI inh 72
C[C@H](c1ccccc1)N1C[C@@H](COCc2ccccc2)Oc2cc(N3CC[C@H](O)C3)ccc2S1(=O)=O	mHTT-CaM PPI inh 77.8
COc1ccc2cc(C(=O)NC(C)=O)c(=Nc3ccc(F)cc3)oc2c1	none
O=C(Nc1c2c(nn1-c1ccc(F)cc1)CS(=O)(=O)C2)c1cccs1	none
O=S(=O)(NCc1csc(-c2cccs2)n1)c1ccc(-c2ccon2)s1	none (no result: mHTT-CaM PPI inh)
Nc1ccc(-c2nc3ccc(C(=O)c4ccc5nc(-c6ccc(N)cc6)[nH]c5c4)cc3[nH]2)cc1	none
COc1ccc(CN2CCc3nc(N4CCN(c5cccc(OC)c5)CC4)ncc3C2)cc1	mHTT-CaM PPI inh 73.9
Cn1cnnc1SCc1c(Cl)cccc1Cl	none
O=S(=O)(Nc1ccc(F)cc1)c1cccn2cnnc12	Pf apPOL inh 62
COc1ccc(Nc2nc(-c3ccc(C)c(C)c3)cs2)cc1	none
CCc1ccc(S(=O)(=O)N2CCC(CN3CCCCCC3)CC2)cc1	mHTT-CaM PPI inh 100
Cn1cc2c3c(cccc31)CN(C(=O)c1ccccc1F)CC2	none
O[C@H]1C[C@H](c2ccccc2)N(CC2CCCCC2)C[C@@H]1n1cc(C2CC2)nn1	mHTT-CaM PPI inh 93
COc1cc(OC)c2c(-c3ccccc3)cc(=O)oc2c1C(CC(=O)N1CCCC1)c1ccc2c(c1)OCO2 (centres undefined)	mHTT-CaM PPI inh 68.9
Cc1cc(C)c2c(=O)cc(C(Cl)(Cl)Cl)oc2c1	none
CC(C)(C)n1nc2c(c1NC(=O)c1cccc(Cl)c1)CSC2	none
Cc1ccc(NCN2C(=O)C3CC=C(Cl)CC3C2=O)cc1 (centres undefined)	mHTT-CaM PPI inh 64.0
COc1ccc(NC(=O)c2c(NC(=O)c3cccnc3)sc3c2CCC3)cc1	none
COc1ccc(C(C)=NOC(=O)c2ccc([N+](=O)[O-])cc2)cc1CN1CCOCC1	none (no result: mHTT-CaM PPI inh)
C[C@@H](c1ccccc1)N1C[C@H](COCc2ccccc2)Oc2cc(N3CCC[C@H]3C(N)=O)ccc2S1(=O)=O	none
CC(C)(C)n1nc2c(c1NC(=O)c1ccco1)CSC2	mHTT-CaM PPI inh 71
COc1ccc(OC)c(/C=C2/N=C(c3ccc(C)cc3)OC2=O)c1	none
CCOC(=O)N1CCC2(CC1)N=C(c1ccc(C)cc1)CC(c1cc(Cl)ccc1O)N2 (centres undefined)	none
COc1ccccc1NC(=O)N1CCN(C)c2ccccc21	mHTT-CaM PPI inh 61
Cc1cc(NC(=O)CSc2nnc(-c3ccco3)c(-c3ccco3)n2)no1	mHTT-CaM PPI inh 69.0
O=C(NCC1(O)CCOCC1)c1cc(Br)ccc1Cl	none
Cc1ccc2ncc3c(=O)n(CC(=O)Nc4cccc(F)c4)[nH]c3c2c1	mHTT-CaM PPI inh 80.6
O=c1oc2ccc(Cl)cc2cc1-c1nc2ccccc2[nH]1	none
O=[N+]([O-])c1ccccc1C=Nc1ccc2nc(-c3ccccc3)[nH]c2c1	none
N=c1c(C(=O)NCc2ccco2)cc2c(=O)n3ccccc3nc2n1Cc1cccnc1	none
Cc1ccc(OCC(O)CN2CCN(c3ccccc3)CC2)c(C)c1 (centres undefined)	none
O=S(=O)(c1cccn2cnnc12)N(Cc1cccc(F)c1)c1ccc(F)cc1	mHTT-CaM PPI inh 51
N#Cc1c(N)nc(SCC(=O)c2ccc([N+](=O)[O-])cc2)c(C#N)c1-c1ccccc1	none
COc1ccccc1-c1cnn2c(C)cc(C)nc12	none
COc1ccc2[nH]cc(CCNC(=O)C3CCc4nc(N5CCCC5)ncc4C3)c2c1 (centres undefined)	none
O=C(Cc1ccc(Cl)cc1)N1CCN(c2ccc(C(F)(F)F)cc2[N+](=O)[O-])CC1	none

Screening data from PubChem.
